Rows were chosen to be rich in hits. Some 3.2% of all compounds tested hit in one or more screens of this group.
CaV13 ICDI inh = Disruptors of the CACNA1D IQ motif to Ca2+-dependent inactivation inhibitor domain association, primary screening, Förster resonance energy transfer in intact living … | inhibition, % at 12.3 µM | HEK cells, CFP/YFP FRET ICDI-IQ, plate reader, 10 min; percent FRET-ratio fall versus neutral wells | 0.098% of 340,000 active;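 active = mean replicate inhibition of at least 30% and at least 1% of replicates passing that level; inconclusive = only one of the two criteria is met; inactive = neither criterion is met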;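 note: 0% = median of the neutral control wells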
GSIS activator = primary screen for activators of insulin secretion dependent on glucose, INS-1E cells, GLuc reporter luminescence; INS-1E GLuc reporter insulin secretion, 2-3 h; activation, % at 16.6 µM; 0.61% of 370,000 active; AID 743287;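 active = lowest replicate activation of at least 40%, so every replicate reaches that level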;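 note: 0% = median of neutral control wells and 100% = median of IBMX positive control wells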
rRNA inh HTS = inhibitors of bacterial rRNA selective over humanized ribosomes; GFP signal change (wild-type ribosome), % (no concentration beside the values); E. coli WT GFP vs humanized-ribosome RFP mutants, fluorescence, 24 h; hits give low values; DMSO median 0, no signal -100; 1.6% of 350,000 active; AID 720706;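 active = significant combined selectivity score with lowered wild-type GFP, culture density cut under 30%, mutant RFP and density less affected; inactive = any of these conditions unmet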
PGC1a acetyl inh = PGC1a acetylation modulation, inhibitor mode. U2OS PGC1a acetylation, AlphaScreen anti-acetyl-lysine; with virally co-expressed GCN5 acetyltransferase. inhibition, % at 15.6 µM. 0.17% of 350,000 active. AID 651687;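 active = every replicate shows inhibition of at least 40%; inconclusive = mean inhibition at least 40% but some replicate below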;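 note: 0% = neutral control wells and 100% = positive control wells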
DENV2 CPE = protects cells from dengue virus 2 cytopathic effect. DENV2-infected cells, cytopathic effect rescue, plate reader. 1.7% of 350,000 active. CPE inhibition, % at 9.99 µM; in the data active = CPE inhibition above about 20%, passing the limit was not always enough; inconclusive = no clear call, values can overlap the other calls; tested in BHK-21 cells;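 note: 0% = median of neutral control wells and 100% = median of positive control wells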
ERAP1 HTS inh = inhibitors of human ERAP1 aminopeptidase. 0.15% of 340,000 active. recombinant ERAP1, Leu-AMC fluorescence, 60 min. inhibition, % at 10.7 µM. Q9NZ08. AID 652197;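 active = mean replicate inhibition of at least 30%, or all replicates individually reaching that 30% level; inactive = mean below 30% and not every replicate reaching it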;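 note: 0% = neutral control wells and 100% = L-leucinethiol positive control wells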
Target sequence (Q9NZ08 whole entry, looked up): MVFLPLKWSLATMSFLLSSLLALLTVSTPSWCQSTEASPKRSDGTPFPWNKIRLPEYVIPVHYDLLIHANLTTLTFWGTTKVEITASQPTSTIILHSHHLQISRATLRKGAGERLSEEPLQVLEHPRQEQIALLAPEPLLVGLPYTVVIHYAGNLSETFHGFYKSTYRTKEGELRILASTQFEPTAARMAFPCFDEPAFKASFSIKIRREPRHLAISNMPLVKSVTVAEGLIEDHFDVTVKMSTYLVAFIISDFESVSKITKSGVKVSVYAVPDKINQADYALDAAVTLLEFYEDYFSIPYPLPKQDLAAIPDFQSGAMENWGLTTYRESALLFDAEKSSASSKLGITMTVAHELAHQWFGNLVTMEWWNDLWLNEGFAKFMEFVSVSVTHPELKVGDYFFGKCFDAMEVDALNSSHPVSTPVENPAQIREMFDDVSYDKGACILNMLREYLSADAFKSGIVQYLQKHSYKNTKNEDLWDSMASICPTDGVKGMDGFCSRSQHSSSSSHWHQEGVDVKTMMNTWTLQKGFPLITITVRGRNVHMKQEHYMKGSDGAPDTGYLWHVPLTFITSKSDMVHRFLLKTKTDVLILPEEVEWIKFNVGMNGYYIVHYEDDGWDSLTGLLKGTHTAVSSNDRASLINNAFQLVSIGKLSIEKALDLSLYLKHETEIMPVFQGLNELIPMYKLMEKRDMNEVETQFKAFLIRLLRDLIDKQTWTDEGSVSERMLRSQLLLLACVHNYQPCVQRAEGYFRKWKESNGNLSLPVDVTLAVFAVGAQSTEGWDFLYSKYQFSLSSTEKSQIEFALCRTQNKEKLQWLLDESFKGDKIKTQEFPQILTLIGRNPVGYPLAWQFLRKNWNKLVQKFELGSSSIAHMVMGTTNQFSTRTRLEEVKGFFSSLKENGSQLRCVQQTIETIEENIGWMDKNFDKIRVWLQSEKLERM
* hit, by the source's call; ? = inconclusive; · = no result shown; ! = a repeat was not active.

SMILES	CaV13 ICDI inh	GSIS activator	rRNA inh HTS	PGC1a acetyl inh	DENV2 CPE	ERAP1 HTS inh
Cc1ccccc1CSc1ccc(-c2ccc3c(c2)OCO3)nn1	-5	·	-9	-2	52*	1
Cc1cccc(CNc2ncnc3ccc(-c4ccoc4)cc23)c1	?	·	10	30	-3	-4
CO[C@H]1CN(C)C(=O)c2ccc(NC(=O)NC(C)C)cc2OC[C@H](C)N(S(C)(=O)=O)C[C@@H]1C	·	6	2	·	·	·
Cc1cc(N2C(=O)C(O)=C(C(=O)c3cc4ccccc4o3)C2c2ccc(Cl)cc2)no1 (stereo not given)	-16	-2	-24*	2	-2	-1
CCOC(=O)c1[nH]cnc1C(=O)NC(C)C	0	41*	·	9	·	·
C[C@@H]1CN([C@@H](C)CO)C(=O)Cc2cc(NC(=O)C3CC3)ccc2O[C@@H]1CN(C)C(=O)Nc1ccccc1	·	8	2	1	?	0
O=C(CN1CCOCC1)N1CCCCN2[C@H](CO)[C@@H](c3ccc(C#Cc4ccccc4F)cc3)[C@H]2C1	·	0	9	7	27*	-2
COc1ccccc1NC(=O)N[C@H]1CC[C@@H](CC(=O)N[C@@H](C)c2ccccc2)O[C@@H]1CO	·	9	-2	6	0	-6
COc1ccc(S(=O)(=O)Nc2ccc3c(c2)C(=O)N([C@H](C)CO)C[C@H](C)[C@@H](CN(C)C)O3)cc1	·	-6	1	7	69*	-4
COc1ccc(C)cc1NC(=O)c1ccc(CN2CCc3ccccc3C2)cc1	-4	-5	-24*	14	-2	1
COc1ccccc1S(=O)(=O)N[C@H]1CC[C@@H](CCNC(=O)C2CC2)O[C@H]1CO	·	5	1	7	?	1
C[C@H]1CN([C@@H](C)CO)C(=O)Cc2cc(NC(=O)Nc3ccc(F)cc3)ccc2O[C@@H]1CN(C)Cc1ccc(C(F)(F)F)cc1	·	-26	9	-3	-3	1
Cc1ccc(S[C@@H](CCN2CC[C@H](O)CCC2=O)c2ccccc2)cc1	33*	-6	-11	-13	-12	7
COC(=O)[C@]12CCCCC=C1N(Cc1ccco1)C(=O)[C@H](CC(=O)N1CCC(c3ccccc3)CC1)C2	-5	-20	-21	·	1	-2
C[C@H]1CN([C@@H](C)CO)C(=O)c2cccc(NS(=O)(=O)c3ccccc3)c2O[C@@H]1CN(C)Cc1ccc(C(=O)O)cc1	·	11	2	3	31*	-2
CCC1=C(OC(=O)N(CC)CC)N2C(=O)OC(=NCCc3c[nH]c4ccccc34)[C@]2(C)[C@H]2C1=CC[C@H]1C(=O)NC(=O)[C@H]12	-11	·	0	·	27*	1
CO[C@@H]1CN(C)C(=O)c2ccc(NC(=O)c3cc(C)on3)cc2OC[C@@H](C)N(S(=O)(=O)c2cccc(C)c2)C[C@H]1C	·	-31	-10	-9	-5	2
C[C@@H]1CCCCO[C@@H](CN(C)C(=O)Nc2cccc3ccccc23)[C@H](C)CN([C@H](C)CO)C(=O)c2cc(NC(=O)CCC(F)(F)F)ccc2O1	·	-13	0	-25	99*	·
COc1cc(C2(c3ccc(O)c(OC)c3)C(=O)N(C)c3ccc(Br)cc32)ccc1O	-5	-6	-43	·	1	-3
COc1ccc(Br)cc1[C@H]1[C@H]2C=CC[C@@H](C)[C@@H]2C(=O)N1Cc1ccccc1	-6	-5	2	·	66*	·
CC1(C)CC(=O)C(C=NCC(N)=O)=C(O)C1	-7	-4	-23*	?	5	-2
C[C@H](CO)N1C[C@H](C)[C@H](CN(C)Cc2ccncc2)Oc2ccc(NC(=O)Cc3ccccc3)cc2C1=O	·	15	0	2	6	2
CC(=O)OCc1ccc(C2=CC(=O)CC(C)(C)C2=O)cc1	-5	·	1	·	1	-1
C[C@H](O)C#Cc1cnc2c(c1)C(=O)N([C@@H](C)CO)C[C@H](C)[C@H](CN(C)Cc1ccccn1)O2	·	28	4	8	-1	0
